PfHsp90 set2: growth inhibition of PfHsp90-expressing yeast, primary screen, antimalarial PfHsp90 inhibitor project, S. cerevisiae, BacTiter-Glo luminescence, single point, set 2 | BacTiter-Glo ATP, 48 h; yeast lacking PDR1 and PDR3 efflux regulators | inhibition, % at 9.4 µM | 310,000 tested, 0.32% active;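 active = every replicate shows inhibition above about 80%, whatever the replicate mean, limit read from the data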;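 also: 0% = DMSO neutral controls and 100% = 20 µM radicicol positive controls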
NALP3 yeast inh: NALP3 inflammasome inhibitors in reconstituted yeast, primary screen, luminescence, uHTS; Yeast reconstituted NLRP3/ASC/caspase-1, beta-gal luminescence, 24 h; inhibition, % at 10 µM; 330,000 tested, 0.39% active;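 active = inhibition of 50% or more; inactive = inhibition below 50%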;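 also: plate controls were induced DMSO wells for no effect and uninduced yeast grown without galactose for full effect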
TIM10 inh: growth inhibitors of isogenic TIM10 control yeast, primary screen, counter-screen for tim10-1 yeast inhibitor project, luminescence, uHTS. inhibition, % at 10 µM. S. cerevisiae TIM10 strain growth, BacTiter-Glo luminescence, 24 h. 330,000 tested, 1.4% active;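 active = inhibition of 40% or more at the single tested concentration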;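 also: wild-type TIM10 isogenic control strain grown at permissive 25 °C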
tim10-1 inh: growth inhibitors of tim10-1 mutant yeast, primary screen, luminescence, uHTS; S. cerevisiae tim10-1 ts strain growth, BacTiter-Glo, 24 h; 330,000 tested, 2.2% active; inhibition, % at 20 µM;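 active = inhibition of at least 40%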;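 also: mutant grown at 25 °C; 0% = DMSO wells with yeast and 100% = wells holding no yeast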
NALP1 yeast inh: NALP1 inflammasome inhibitors in reconstituted yeast, colorimetric, S. cerevisiae, triplicate retest; S. cerevisiae NALP1/ASC/caspase-1 growth, X-gal OD620, 72 h; inhibition, % at 10 µM; 280,000 tested, 0.61% active; AID 2071, 2009; in the data active = inhibition mostly above about 24%, no sharp cut-off; inactive = mostly below about 32%
tim23-1 inh: growth inhibitors of tim23-1 mutant yeast, primary screen, luminescence, uHTS. inhibition, % at 20 µM. S. cerevisiae tim23-1 growth, BacTiter-Glo luminescence, 24 h. 330,000 tested, 1.3% active. AID 463212, 2010;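 active = growth inhibition of the mutant yeast at or above 50%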;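 also: temperature-sensitive mutant grown at 25 °C; plate controls were DMSO-treated mutant yeast for no effect and medium wells lacking yeast for full effect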
Active calls of the source: *; . = no result shown. Hits are enriched below; roughly 4.2% of the tested compounds scored in any of these assays.

SMILES	PfHsp90 set2	NALP3 yeast inh	TIM10 inh	tim10-1 inh	NALP1 yeast inh	tim23-1 inh
COCC(C)n1c(COc2ccccc2F)nnc1SCC(=O)Nc1oc(C)c2c(C)n[nH]c(=O)c12 (stereo not given)	-23.6	4.9	-3.7	5.0	.	0.0
CCCc1sc(N/N=C/c2ccccn2)nc1-c1ccc(F)cc1	124.1*	13.0	13.2	-10.6	-10.2	-1.8
OCCN1CCN(c2ncnc3ccc(Br)cc23)CC1	-11.1	19.3	-1.5	-0.2	32.2*	6.6
O=C(CN1C(=O)c2ccccc2S1(=O)=O)Nc1ccc([N+](=O)[O-])cc1	4.6	8.9	5.7	-14.4	.	-1.3
C=C(C)CSc1nc2sc3c(c2c(=O)n1-c1ccccc1)CCN(C)C3	6.4	13.6	-3.6	-6.5	8.6	-0.8
COc1ccc2c(n1)Sc1nc3ccccc3nc1N2	89.0*	.	.	.	2.3	.
C(C#CCCCCCCCCC[n+]1ccccc1)#CCCCCCCCCC[n+]1ccccc1	121.5*	.	.	.	82.1*	.
CCCCC(=O)NC(c1cccc([N+](=O)[O-])c1)c1ccc2cccnc2c1O (stereo not given)	115.0*	.	.	.	.	.
CC1CCCN(CCCOc2ccc(Cl)cc2Br)C1 (stereo not given)	19.3	21.5	-35.1	-63.0	49.7*	-7.4
CCN(Cc1ccccc1)Cc1ccc(OCc2ccccc2)cc1	4.3	41.4	-68.4	-127.9	37.9*	-19.3
O=[N+]([O-])c1cc(-n2cnnn2)ccc1N1CCC(Cc2ccccc2)CC1	104.1*	5.2	19.5	-6.5	9.7	28.5
CC(C)c1ccc(N(CC(=O)NCCCN2CCOCC2)S(=O)(=O)c2ccccc2)cc1	-10.5	16.6	9.6	1.1	.	-8.8
CCc1cc(OCCCCNCc2ccccc2)ccc1Cl	-16.7	22.4	-95.4	-74.0	63.0*	26.8
CCC(=O)NC(c1ccc(OC)cc1)c1cc(Cl)c2cccnc2c1O (stereo not given)	51.8	13.8	36.8	19.5	-17.4	36.5
CC1CC(C)C(=NNC(N)=O)C(C(O)CC2CCC(=O)NC2=O)C1 (stereo not given)	114.1*	.	.	.	.	.
COc1ccccc1CN(C)C(=O)c1ccccc1Sc1ccccc1C#N	-0.4	9.7	11.7	29.5	5.0	36.5
Cc1ccc(C(=O)Nc2ccnc(-c3ccncc3)n2)cc1	18.0	15.8	4.2	-1.0	9.3	-21.3
COc1ccccc1C(C)NC(=O)c1cc(=O)[nH]c2ccccc12 (stereo not given)	11.0	12.6	-9.4	-1.5	27.1	3.8
CN(C)n1cnc2ccsc2c1=O	-4.4	3.0	7.2	-7.5	29.7*	-7.2
COC(=O)CN(c1cc(OC)ccc1OC)S(=O)(=O)c1ccc(OC)c(OC)c1	-9.6	14.7	13.7	19.6	28.8*	-1.1
Cc1ccc(C)c(/C=C/C(=O)c2ccccc(=O)c2O)c1	103.2*	.	.	.	27.8	.
COc1cccc(/C=N/NC(=O)CSc2ccccc2C)c1OC	-2.8	17.8	14.0	3.9	27.7	1.3
CC[C@H](C)[C@H](NC(N)=O)C(=O)NCCc1ccc(Cl)cc1Cl	-23.6	4.5	-6.5	10.3	0.3	17.9
CCCC1CCC(c2ccc(/C(N)=N/O)cc2)CC1 (stereo not given)	91.5*	19.9	-54.5	-79.8	4.7	-85.5
CCCOc1ccc(C(=O)NCC2OCCc3ccccc32)cc1OC (stereo not given)	-14.6	25.5	2.2	17.2	5.9	15.6
SMILES	PfHsp90 set2	NALP3 yeast inh	TIM10 inh	tim10-1 inh	NALP1 yeast inh	tim23-1 inh
CC(=O)Nc1cccc(NC(=O)COC(=O)CO/N=C(\C)c2ccc3c(c2)OCO3)c1	-4.9	3.8	0.4	2.2	7.7	-3.3
CCN(CC)C(=O)C1CCCN(c2ccc([N+](=O)[O-])cc2)C1 (stereo not given)	-10.2	23.1	-3.1	16.3	34.8*	20.0
CCOc1ccc(N/C(N)=N/c2nc(CSc3nnc(C)s3)cc(=O)[nH]2)cc1	8.2	6.8	-4.0	-9.7	38.6*	-0.6
COc1cccc(NC(=O)c2cc3ccccc3o/c2=N\O)c1	8.9	35.3	13.7	-18.0	15.7	47.4
C=CCn1c(=O)c2ccccc2n2c(SCC(N)=O)nnc12	-7.4	24.0	-0.1	2.1	17.2	12.8
C1CCC(OCCN2CCN(CCOC3CCCCC3)CC2)CC1	-6.3	30.0	-6.3	-15.2	38.8*	-22.1
Cc1cccc(C(=O)Nc2cccc(C(=O)N/N=C/c3ccncc3)c2)c1	2.6	13.8	5.1	11.7	5.2	9.9
CCCCCCCCCCOC(=O)Cn1c(COc2ccccc2)[n+](C)c2ccccc21	-1.8	16.4	19.2	-6.0	22.5	-40.0
O=C(NC1CCN(Cc2ccccc2)C1)c1cc(COc2ccc(F)cc2F)on1 (stereo not given)	1.8	20.7	4.9	14.5	28.5*	17.9
C=CCn1c(C)cc(C(=O)CSc2nnc(NCc3ccccc3)s2)c1C	110.9*	.	.	.	1.4	.
Cn1c(C(=O)NC2CC2)cc(=O)n(C)c1=O	-29.1	-0.2	-17.0	-7.5	11.1	-0.4
O=[N+]([O-])c1ccc(S(=O)Cc2ccccc2)c([N+](=O)[O-])c1 (stereo not given)	136.8*	.	.	.	.	.
CCCCCCCCCC[n+]1cccc2c3ccccc3ccc21	4.3	.	.	.	25.6*	.
COc1ccc2oc(C(=O)NNC(=O)c3ccc(F)cc3)c(C)c2c1	-20.0	32.4	-4.0	-15.1	.	-4.0
CCOc1ccc(-n2c(SCc3nc(-c4ccc(C)cc4)no3)nnc2-c2ccncc2)cc1	.	8.9	39.5	35.1	13.6	25.0
CCCNC(=O)C1(CC2CC(c3ccccc3)=NO2)CCN(C(=O)Cc2ccc(F)cc2)CC1 (stereo not given)	10.2	9.5	-17.9	-10.0	.	-5.0
CCOC(=O)Cc1csc(NC(=O)Cc2ccc(Br)cc2)n1	-6.1	26.5	20.3	14.5	35.4*	27.6
O=C(Cc1ccc(Cl)cc1)Nc1ccc(CN2CCCCC2)cc1	4.9	23.2	17.0	-1.1	12.5	7.5
Nc1ccccc1SCc1csc(-c2ccc(Cl)cc2)n1	5.7	36.4	22.8	26.0	40.2*	29.6
CCCn1c(=O)c2ccccc2n2c(SCC(=O)c3ccc(F)cc3)nnc12	.	.	.	.	41.7*	.
Oc1cccc(NC(=S)Nc2ccc(SC(F)F)cc2)c1	-19.7	-3.7	18.1	37.4	11.0	6.2
O=C(Nc1cc(F)ccc1F)N1CCN(c2ccnc3cc(Cl)ccc23)CC1	-7.9	32.6	10.7	21.9	.	20.7
CCOC(=O)N1CCN(CC(O)COc2ccccc2C(C)CC)CC1 (stereo not given)	-11.7	17.8	-54.3	-38.9	26.0*	-0.1
